Screening data as filed in PubChem BioAssay.
3T3 cytotox: Cytotoxic Profiling in NIH 3T3 Cell Line of Diverse Libraries Using Quantitative High-Throughput Screening | NIH 3T3 viability, CellTiter-Glo ATP luminescence, 48-72 h | Potency, µM (highest dose often 96.7 µM), inactives show top-dose activity change, negative = cytotoxicity, hits mostly inhibitors | 94,000 compounds, 4.3% hits; also: % is scaled to controls: 0 for no effect and ±100 for the full control effect; nearly all actives have a fitted effect of over 55% in size
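Viability of NIH 3T3 cells after 48 or 72 hr compound treatment at 37 °C was assessed by CellTiter-Glo, with luminescence imaged following a 10 min room-temperature step.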
SNCA viab count: GF-AFC viability counterscreen for inhibitors of alpha-synuclein gene (SNCA) expression | HEK-293-SNCA-luc viability, GF-AFC fluorescence, 24 h | Potency, µM (titrated, usually from 57.1 µM), for the others: top-dose activity change, negative = cytotoxicity, actives largely listed as cytotoxic | 150,000 compounds, 0.12% hits | AID 1671193, 2021;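 also: 0% = DMSO-treated cells and -100% = medium-only wells without cells; nearly all actives have a fitted effect of over 30% in size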
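HEK-293-SNCA-luc cells (1500/well) plated 24 h, then exposed 24 h to a dilution series; GF-AFC added 30 min at 37C, fluorescence 405/540 nm; normalised to medium-only and DMSO wells, Hill fit.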
Luciferase inh: Firefly luciferase inhibition profiling of diverse chemical library using quantitative high-throughput screening; Luciferin 4-monooxygenase (Photinus pyralis), P08659; purified P. pyralis luciferase, luminescence, biochemical; Potency, µM (series often up to 115 µM), actives largely listed as inhibitors; 76,000 compounds, 2.5% hits; AID 1347043, 2019; also: % is scaled to controls: 0 for no effect and ±100 for the full control effect; nearly all actives have a fitted effect of over 65% in size
Target sequence (P08659 whole entry, looked up): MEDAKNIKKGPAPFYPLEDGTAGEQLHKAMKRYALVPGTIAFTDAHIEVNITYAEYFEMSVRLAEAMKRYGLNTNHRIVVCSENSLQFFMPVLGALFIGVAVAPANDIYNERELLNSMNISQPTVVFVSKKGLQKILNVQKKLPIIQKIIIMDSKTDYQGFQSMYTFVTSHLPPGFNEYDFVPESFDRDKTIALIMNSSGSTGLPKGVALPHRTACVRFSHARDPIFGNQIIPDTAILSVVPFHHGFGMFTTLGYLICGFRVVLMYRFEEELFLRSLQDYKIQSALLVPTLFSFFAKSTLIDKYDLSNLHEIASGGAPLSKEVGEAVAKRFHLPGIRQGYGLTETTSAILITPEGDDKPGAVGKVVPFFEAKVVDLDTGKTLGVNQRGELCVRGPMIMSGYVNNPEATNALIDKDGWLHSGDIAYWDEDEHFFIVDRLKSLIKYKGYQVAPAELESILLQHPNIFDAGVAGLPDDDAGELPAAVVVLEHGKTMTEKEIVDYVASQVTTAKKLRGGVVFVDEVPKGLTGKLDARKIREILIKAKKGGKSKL
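Purified 10nM P. pyralis luciferase with 10uM D-luciferin and 10uM ATP in 50mM Tris acetate pH 7.5, 10mM Mg acetate, 0.01% Tween-20, 0.05% BSA. qHTS titration; luminescence read by CCD imager.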
SNCA expr inh: Primary qHTS assay for inhibitors of alpha-synuclein gene (SNCA) expression; HEK-293 SNCA-luciferase knock-in, luminescence, 24 h; Potency, µM (titrated, usually from 57.2 µM), inactives show at the highest dose activity change, negative = inhibition, actives largely listed as inhibitors; 140,000 compounds, 0.17% hits; AID 1671194, 2021;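 also: plate controls were DMSO cells for no effect and cell-free wells for full effect; nearly all actives have a fitted effect of over 45% in size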
NPR1 antag: Natriuretic polypeptide receptor (hNpr1) antagonism - Primary qHTS; Atrial natriuretic peptide receptor 1 (Homo sapiens), P16066; 76,000 compounds, 1.6% hits; AID 1347048, 2019; Potency, µM (doses to about 46.3 µM), inactives show at the highest dose activity change, negative = inhibition, actives largely listed as inhibitors; HEK293 hNpr1 GloSensor cGMP, ANP-stimulated luminescence; calls by dose curve; also: % is scaled to controls: 0 for no effect and ±100 for the full control effect; nearly all actives have a fitted effect of over 60% in size
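HEK293 cells stably expressing human Npr1 and cGMP GloSensor pGS-40F, loaded 2 h with 2% GloSensor reagent, given compound 30 min at room temperature. Luminescence read before and 20 min after 0.1 nM hNppA.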
HEK293 tox: Cytotoxic Profiling in HEK 293 Cell Line of Diverse Libraries Using Quantitative High-Throughput Screening | HEK 293 viability, ATP luminescence (CellTiter-Glo), 48-72 h | Potency, µM (top dose mostly 115 µM), inactives show at the highest dose activity change, negative = cytotoxicity, hits mostly inhibitors | 94,000 compounds, 6.6% hits | AID 1345083, 2018; also: % is scaled to controls: 0 for no effect and ±100 for the full control effect; nearly all actives have a fitted effect of over 60% in size
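Viability of HEK 293 cells, plated at 250 cells/well, was judged by cellular ATP after compound treatment for 48 or 72 hr. Luminescence was imaged 10 min after CellTiter-Glo addition at room temperature.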
NPR1 antag cnf: Natriuretic polypeptide receptor (hNpr1) antagonism - Confirmation; shares compounds with NPR1 antag; Potency, µM (top dose mostly 57.6 µM), without a hit: top-dose activity change, negative = inhibition, hits mostly inhibitors; 1,400 compounds, 76% hits; HEK293 hNpr1 cGMP GloSensor luminescence, ANP-stimulated; calls by dose curve; also: nearly all actives have a fitted effect of over 70% in size
Npr2 selectivity: Natriuretic polypeptide receptor (hNpr2) antagonism - Subtype selectivity assay; Potency, µM (highest dose often 57.6 µM), inactives show top-dose activity change, negative = inhibition, hits mostly inhibitors; HEK293 hNpr2 GloSensor cGMP luminescence, CNP-stimulated; shares compounds with NPR1 antag; 1,400 compounds, 67% hits; calls by dose curve; also: nearly all actives have a fitted effect of over 70% in size
FLuc counter: Natriuretic polypeptide receptor (hNpr1) antagonism - Confirmation firefly luciferase (FLuc) inhibition counterscreen; shares compounds with NPR1 antag; purified FLuc enzyme, luminescence, Km substrate; Potency, µM (top dose mostly 57.6 µM), for the others: top-dose activity change, negative = inhibition, usual class: inhibitors; 1,400 compounds, 0.7% hits; also: 0% is about no effect
GloSensor ctrl: Natriuretic polypeptide receptor (hNpr1) antagonism - Counterscreen GloSensor control cell line | shares compounds with NPR1 antag | HEK293 GloSensor cGMP, SNP-stimulated, luminescence | Potency, µM (doses to about 57.6 µM), for the others: at the highest dose activity change, negative = inhibition, usual class: inhibitors | 1,400 compounds, 69% hits; calls by dose curve; also: % is scaled to controls: 0 for no effect and ±100 for the full control effect; nearly all actives have a fitted effect of over 70% in size
An asterisk follows results filed as active; i = inactive; ? = inconclusive; . = no result shown; [ ] = another dose, or the depositor's remark. Most compounds without a hit are left out; they make up all but 7.4% or so of the library. Unless noted, calls follow the shape of the dose curve; as a rule, active = well fitted curve in the direction sought with a large enough effect; inconclusive = small, poorly fitted or top-dose-only effect, or another doubt; inactive = no such curve, though single readings can be large; an effect the other way counts as inactive or inconclusive. Potency is read from the fitted curve at half-maximal effect.

SMILES	3T3 cytotox	SNCA viab count	Luciferase inh	SNCA expr inh	NPR1 antag	HEK293 tox	NPR1 antag cnf	Npr2 selectivity	FLuc counter	GloSensor ctrl
c1csc(-c2ccnc(N[C@H]3CO[C@H]4[C@@H]3OC[C@@H]4NCC3CCCCC3)n2)c1	32µM*	?	i	?	7.9µM*	?	11µM*	18µM*	1%[86.2 µM]	9.9µM*
Cc1ccc(-c2cc(C(=O)N3CCN(c4ccccc4)CC3)c3cnn(C)c3n2)cc1	?	3%	.	26%	.	?	.	.	.	.
C=CCOC(=O)Nc1nc2c(s1)C[C@@H]1[C@](C)(CO)[C@H](O)CC[C@@]1(C)[C@@H]2CC(=O)N1CCCCC1	-16%	-9%	i	-4%	-4%	-16%	.	.	.	.
CC(=O)O[C@@H](CO[C@@H]1O[C@H](CO)[C@H](O)[C@H](O)[C@H]1O)[C@]1(C)C=C2CC[C@@H]3C(C)(C)[C@@H](O)CC[C@@]3(C)[C@@H]2CC1	.	-1%[23.9 µM]	.	.	.	.	.	.	.	.
O=C(Nc1cccc(Cl)c1)c1ccc2nc(-c3ccncc3)oc2c1	?	-7%	.	5%	.	?	.	.	.	.
